# Shown are actives, neighbours in structure and some others; about 21% of the full set was active somewhere.
# DT40 TDP1 no CPT: qHTS for Inhibitors of human tyrosyl-DNA phosphodiesterase 1 (TDP1): qHTS in cells in absence of CPT; DT40 Tdp1-/- hTDP1 cells, no CPT, ATP luminescence, 48 h; Potency, µM (series often up to 46.2 µM), inactives show at the highest dose activity change, negative = growth inhibition, most hits filed as inhibitors; AID 686978, 2013; 420,000 compounds, 15% hits; further: potency means the concentration at half of the fitted maximal effect; on the % scale 0 is the no-effect control and ±100 the full control effect; nearly all actives have a fitted effect of over 55% in size
#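 Compound effects on proliferation are scored in DT40 Tdp1-/-;hTDP1 cells in the absence of CPT. ATP levels (CellTiter-Glo luminescence) are recorded after a ≥48 hr, 37 °C incubation.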
# ClpP mod: qHTS Assay for Activators of ClpP | ATP-dependent Clp protease proteolytic subunit (Bacillus subtilis (strain 168)), P80244 | purified B. subtilis ClpP, FRET peptide cleavage, 20 min | Potency, µM (doses to about 57.5 µM), without a hit: at the top dose activity change, negative = active | 340,000 compounds, 1.9% hits; active means well fitted falling curve with a large enough effect; inconclusive means small, poorly fitted or top-dose-only effect; inactive means no such curve, though single readings can be large or run the other way; further: potency means the concentration at half of the fitted maximal effect; the source files actives as falling curves though it sought activators and does not explain the sign; nearly all actives have a fitted effect of over 65% in size
# Target sequence (P80244 whole entry, looked up): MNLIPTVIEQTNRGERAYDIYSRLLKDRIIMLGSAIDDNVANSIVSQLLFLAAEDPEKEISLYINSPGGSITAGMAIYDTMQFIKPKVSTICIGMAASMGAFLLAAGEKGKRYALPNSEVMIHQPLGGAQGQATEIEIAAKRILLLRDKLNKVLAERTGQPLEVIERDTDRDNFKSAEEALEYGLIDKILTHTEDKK
#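 ClpP 10 microg/mL final, pH 8 Tris/KCl buffer with BSA, glycerol, Tween-20; compound pinned in; FRET-FV substrate; RT 20 min; Ex320/Em430; ΔFRET vs ADEP 5.8 microM, DMSO, no enzyme.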
# IL1B secr inh: qHTS for Inhibitors of Inflammasome Signaling: IL-1-beta AlphaLISA Primary Screen; activity change, % at 57.5 µM; THP-1 LPS/ATP IL-1B secretion, AlphaLISA, 16 h; hits give low values; 360,000 compounds, 4.7% hits; in the data active means activity change below about -50%; inconclusive means mostly about -30% to -49%; further: on the % scale 0 is the no-effect control and ±100 the full control effect
#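 THP-1 cells pretreated 1 hr with compounds (up to 57.5 uM final), then stimulated with LPS (250 ng/mL final) plus ATP (1.25 mM final); secreted IL-1B measured by AlphaLISA after 16 hr, decreased signal indicating inhibition.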
# DT40 TDP1 CPT: qHTS for Inhibitors of human tyrosyl-DNA phosphodiesterase 1 (TDP1): qHTS in cells in presence of CPT; chicken DT40 Tdp1-/-;hTDP1 cells + 20 nM CPT, ATP luminescence, 48 h; Potency, µM (highest dose often 46.2 µM), without a hit: at the highest dose activity change, negative = growth inhibition, most hits filed as inhibitors; 420,000 compounds, 12% hits; AID 686979, 2013; further: potency means the concentration at half of the fitted maximal effect; on the % scale 0 is the no-effect control and ±100 the full control effect; nearly all actives have a fitted effect of over 55% in size
#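 Chicken DT40 Tdp1-/- cells complemented with human TDP1, 400 cells/well, exposed to compounds plus 20 nM camptothecin for at least 48 h at 37 C; viability read as ATP content by CellTiter-Glo luminescence.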
# DRD3 antagonist: qHTS of D3 Dopamine Receptor Antagonist: qHTS; D(3) dopamine receptor (Homo sapiens), P35462; D3R cells, DiscoveRx beta-arrestin luminescence, antagonist mode; hits give low values; max response, negative = inhibition, %; 360,000 compounds, 2.5% hits; AID 652054, 2013; in the data active means max response below about -50%; inconclusive means no clear call, values can overlap the other calls; further: on the % scale 0 is the no-effect control and ±100 the full control effect
# Target sequence (P35462 whole entry, looked up): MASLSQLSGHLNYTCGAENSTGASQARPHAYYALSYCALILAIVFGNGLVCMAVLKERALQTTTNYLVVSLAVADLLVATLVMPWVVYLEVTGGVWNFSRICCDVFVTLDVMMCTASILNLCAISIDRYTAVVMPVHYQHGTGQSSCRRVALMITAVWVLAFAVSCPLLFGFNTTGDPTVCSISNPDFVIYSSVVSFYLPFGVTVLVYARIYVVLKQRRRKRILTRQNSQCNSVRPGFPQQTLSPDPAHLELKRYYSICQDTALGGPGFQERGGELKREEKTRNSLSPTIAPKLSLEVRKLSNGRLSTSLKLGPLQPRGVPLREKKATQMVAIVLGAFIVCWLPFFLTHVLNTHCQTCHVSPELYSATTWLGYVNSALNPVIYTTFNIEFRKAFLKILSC
#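 Cells expressing the human receptor were seeded at 1500 cells/well, incubated overnight at 37 degrees C in 5% CO2, then exposed to library compounds with dopamine controls for 90 minutes at 37 degrees C before luminescent detection.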
# DRD3 agonist: qHTS of D3 Dopamine Receptor Agonist: qHTS. D(3) dopamine receptor (Homo sapiens), P35462. D3R DiscoveRx beta-arrestin cells, luminescence, 90 min. max activation, %. 410,000 compounds, 0.58% hits. AID 652048, 2013; in the data active means max activation above about 30%; further: 0% is about no effect
#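 Agonist mode: compounds and dopamine controls were applied to plated cells for 90 min at 37 degrees C after an overnight attachment at 1500 cells/well. Luminescent read-out followed 30 - 60 minutes at room temperature with DiscoveRx detection reagent.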
# * marks the source's active call; other numbers are inactive results; ? = inconclusive; . = no result shown. Unless noted, the call rests on the fitted dose curve; in most records, active means well fitted inhibition curve with a large enough effect; inconclusive means small, poorly fitted or top-dose-only effect; inactive means flat fitted curve, though single readings scatter.
SMILES,DT40 TDP1 no CPT,ClpP mod,IL1B secr inh,DT40 TDP1 CPT,DRD3 antagonist,DRD3 agonist
COc1ccc(-c2csc(NC(=O)c3ccco3)n2)cc1,-13%,0%,-26,-6%,12,-3
C=CC(=O)Nc1cccc(Oc2cc(Cl)nc3[nH]ccc23)c1,?,-1%,-72*,16µM*,2,12
CN1CCN(c2ccc(-c3cc(NC=O)c4ncc(-c5ccc(F)cc5)n4c3)cc2)CC1,?,-29%,-12,15µM*,?,-13
CC1CCCN(S(=O)(=O)c2ccc(C(=O)Nc3nnc(C4CC4)o3)cc2)C1 (stereo not drawn),?,2%,83,18µM*,18,-1
CC(CN1CCCCC1)OC(=O)c1ccc2c(c1)OCO2 (stereo not drawn),6%,-12%,-2,-3%,-15,-18
O=C(/C=C/[C@H]1O[C@@H](n2cnc3c(NC(=O)c4ccccc4)ncnc32)[C@H](O)[C@@H]1O)NCC1CCCO1 (stereo partly drawn),3%,-1%,?,17%,-15,3
O=C(NCCCN1CCc2ccccc2C1)C1CCN(S(=O)(=O)N2CCC3(CC2)OCCO3)CC1,-15%,-4%,2,-15%,-65*,-12
COC(=O)c1cc(-c2cccc(OC)c2)c2c(=O)[nH]c(=O)n(C)c2n1,-26%,.,27,-16%,10,5
N#Cc1ccc2sn(-c3ccccc3)c(=O)c2c1,4.6µM*,-1%,19,3.7µM*,?,4
N#Cc1cccc(C(c2nnnn2C2CCCC2)N2CCC(Cc3ccccc3)CC2)c1 (stereo not drawn),?,-1%,-17,?,-4,-1
CN(C)C=Nc1ccc2nc3c(cc2c1)[nH]c1ccccc13,12µM*,4%,16,?,2,0
O=C(NCCN1CCN(c2ccccc2)CC1)c1ccc(NC(=O)C2CCCO2)cc1 (stereo not drawn),-18%,1%,0,-18%,-15,70*
O=C(c1cccc(F)c1)N1CCC[C@@]2(CCN(c3ccncc3)C2)C1,-17%,.,.,1%,.,.
Cc1[nH]c(=O)[nH]c(=O)c1S(=O)(=O)Nc1ccc(F)cc1F,8%,0%,-12,-3%,3,0
CC(C)(C)C(=O)Nc1nnc(COc2ccc(Cl)cc2)s1,?,1%,-9,-4%,6,5
CC(=O)c1c(C)[nH]c(C(=O)OCc2ccc([N+](=O)[O-])cc2)c1C,?,.,20,?,-3,6
CSc1ccc(CCNC(=O)c2c(C)oc3ncn(C)c(=O)c23)cc1,18µM*,-2%,.,?,.,0
CCOC(=O)c1ccc(-n2c(CN3CCOCC3)nc3ccc([N+](=O)[O-])cc3c2=O)cc1,-4%,2%,45,-10%,19,1
CCc1ccc(NCc2cc3cc4c(cc3n(CC(=O)Nc3ccccc3C)c2=O)OCCO4)cc1,.,4%,.,.,.,2
CCNCCNc1ccc(Cl)cc1[N+](=O)[O-],-7%,1%,?,1%,-75*,-11
COc1cc(CC(=O)OCC(=O)Nc2ccc(N(C)C)cc2)cc(OC)c1OC,0%,1%,9,-21%,-1,1
O=[N+]([O-])c1ccc(N2CCN(c3ccc(O)cc3)CC2)cn1,?,-2%,28,?,7,8
CC1CCN(S(=O)(=O)c2cc(C(=O)N3CCN(c4ccccc4F)CC3)n(C)c2)CC1,?,0%,.,?,.,0
COCCn1c(=NC(=O)CSC(C)=O)sc2cc(F)ccc21,23µM*,-2%,-27,21µM*,8,1
CCOC(=O)c1oc2ccc(OC)cc2c1NC(=O)CN1CCN(C)CC1,-19%,16µM*,-19,1%,-16,-2
SMILES,DT40 TDP1 no CPT,ClpP mod,IL1B secr inh,DT40 TDP1 CPT,DRD3 antagonist,DRD3 agonist
COc1cc(SC#N)ccc1N=Cc1c(C)[nH]n(-c2ccc(C)cc2C)c1=O,15µM*,?,-97*,21µM*,36,2
O=C(Nc1ccc(NC(=O)C2CC2)cn1)c1ccccc1,-17%,.,-2,-5%,0,-1
CC(C)[C@H](NC(=O)Cc1ccccc1)C(=O)OCc1cc(=O)n2c(n1)sc1ccccc12,13µM*,2%,8,15µM*,21,3
CCCc1c(C(=O)Nc2cc(C)on2)cnn1-c1ccccc1,-16%,0%,7,0%,-14,-4
CC(C)(CO)Cc1cc(C(C)(C)C)c(O)c(C(C)(C)C)c1,?,-2%,3,18µM*,21,11
CCc1cccc(C)c1NC(=O)c1cc2ccccc2o1,16µM*,-3%,.,18µM*,.,-12
Cc1ccc(C2N(c3ccc(Cl)cc3)C(=O)N3CCCN23)cc1 (stereo not drawn),15µM*,.,-15,?,3,8
Nc1cc(Nc2ccc(Br)cc2)nc(N)n1,?,.,-71*,-26%,55,-8
C=CC[C@@H](CC(=O)N(CCO)Cc1ccccc1)C(=O)N[C@H](COC(=O)[C@@H](CC=C)Cc1ccc(F)cc1)C(C)(C)C,13µM*,-1%,-83*,21µM*,-4,-21
O=C(c1ccc(COc2ccccc2Br)o1)N1CCCCCC1,?,2%,-14,21µM*,-25,-13
COc1cc(NC(=O)c2csc(N)n2)cc(C(=O)Nc2cccc(C(F)(F)F)c2)c1,2.9µM*,-4%,57,4.6µM*,0,-7
COc1ccc2c(c1)c1c(c(=O)n(-c3cccc(Cl)c3)c(=O)n1CC(=O)N1CCCC1)n2C,?,5%,.,23µM*,.,1
Fc1ccc(COc2ccc(Br)cc2CNCc2ccncc2)cc1,?,-2%,-79*,?,?,-38
COc1ccc(N(C)S(=O)(=O)c2ccc(Cl)c(C(=O)NCCc3ccc(Cl)cc3)c2)cc1,12µM*,.,-56*,9.2µM*,-1,-5
O=C(NC(=S)Nc1ccc(CN2CCOCC2)cc1)c1cccc([N+](=O)[O-])c1,-23%,2%,32,0%,0,-18
